According to the supplement of paper PMC12636033:
± gives the standard deviation of the averaged measurements. Over roughly 33,000 sequences, “E-score (rank enrichment, -0.5 to 0.5)” has its median near -0.0068; the highest 2% begin near 0.24. What follows is part of a selection rich in the highest values, with near analogues and random picks from the rest.

Test system: muMax20 (Max(13-93) K31hArg/K57hArg, M65Nle)
Test: PBM 8-mer E-score (E-score (rank enrichment, -0.5 to 0.5)); higher = stronger preferential binding
Experimental: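 Protein binding microarray (universal PBM chip covering all 10-mers in fixed probe flanks) with chemically synthesized human Max(13-93) bHLH-LZ analogs (not full-length Max) bearing noncanonical residues (hArg, Tha, Aib, Nle at 65) and aromatic Cys staples. Read-out per 8-mer (and its reverse complement): E-score (rank-based enrichment, -0.5 to 0.5) and Z-score of median probe intensity.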

| Sequence | PBM 8-mer E-score |
| --- | --- |
| CGTACACG | 0.212 ± 0.059 |
| CTAAATTA | 0.0189 ± 0.047 |
| ACGTGGTG | 0.336 ± 0.015 |
| AAGATATA | 0.26 ± 0.041 |
| GCGCCTCA | -0.0397 ± 0.1 |
| ATACATCA | 0.21 ± 0.061 |
| CTACAAGC | -0.0802 ± 0.066 |
| AATATAAT | 0.156 ± 0.065 |
| GCATTAAC | 0.0389 ± 0.091 |
| GAATACCA | 0.121 ± 0.025 |
| CATACACA | 0.221 ± 0.047 |
| CAAATACA | 0.325 ± 0.037 |
| GACATACA | 0.167 ± 0.11 |
| CGATATTA | 0.267 ± 0.038 |
| GATAGTAC | 0.0698 ± 0.03 |
| AATAACAA | 0.271 ± 0.0084 |
| AGAATACC | 0.142 ± 0.0044 |
| CCAGGTGA | -0.121 ± 0.026 |
| CACTACAA | 0.152 ± 0.021 |
| GTTGAACA | 0.031 ± 0.035 |
| CAGTCATA | 0.0326 ± 0.1 |
| GGTACCTA | -0.105 ± 0.16 |
| TAGACTCA | -0.163 ± 0.0053 |
| GTCTATAA | 0.181 ± 0.04 |
| GAGTAACA | 0.164 ± 0.033 |

| Sequence | PBM 8-mer E-score |
| --- | --- |
| CTGGCCTC | -0.191 ± 0.03 |
| ACGTGTAA | 0.327 ± 0.048 |
| ACTTGATA | 0.242 ± 0.033 |
| TGGAGACA | -0.0387 ± 0.082 |
| AGTTAGTC | -0.094 ± 0.036 |
| TTAACTAA | 0.184 ± 0.11 |
| ACATGTTA | 0.241 ± 0.085 |
| CCATGTGA | 0.268 ± 0.088 |
| AGCGTTTG | -0.169 ± 0.14 |
| CCGTGCAG | -0.128 ± 0.047 |
| TATTATAA | 0.28 ± 0.079 |
| AAAATTTT | 0.305 ± 0.019 |
| GATCAACA | 0.0109 ± 0.0053 |
| GATTAAGA | 0.119 ± 0.07 |
| AAGCTTAG | 0.0465 ± 0.086 |
| ATGGTAAA | 0.13 ± 0.053 |
| AAATGGTA | 0.238 ± 0.096 |
| AAAGATCG | -0.152 ± 0.035 |
| GCTGTATA | 0.192 ± 0.026 |
| AAAGCATA | 0.249 ± 0.045 |
| GACCACAC | 0.0455 ± 0.029 |
| GGGGCACA | 0.0581 ± 0.01 |
| GCGTATTA | 0.117 ± 0.082 |
| AATTGCCT | 0.00671 ± 0.018 |
| CGAACCTC | 0.00719 ± 0.0044 |

| Sequence | PBM 8-mer E-score |
| --- | --- |
| GACATATC | 0.135 ± 0.032 |
| ATAAAAAA | 0.189 ± 0.02 |
| TCTAAACA | 0.16 ± 0.033 |
| ATACACAG | 0.0766 ± 0.089 |
| AAATGTAT | 0.241 ± 0.013 |
| AAACTATA | 0.192 ± 0.05 |
| ACTCCATG | -0.0772 ± 0.0052 |
| AAAGCGCA | 0.0206 ± 0.012 |
| CTTAGACC | -0.135 ± 0.073 |
| ATAATTTA | 0.244 ± 0.038 |
| TCTAGCCA | -0.0192 ± 0.021 |
| AGCTCTCG | -0.155 ± 0.045 |
| AACGTTGA | 0.212 ± 0.038 |
| CTGTATAA | 0.191 ± 0.029 |
| ACTGATTA | 0.0963 ± 0.055 |
| GACGTGGC | -0.0512 ± 0.032 |
| GCCGTACA | 0.042 ± 0.14 |
| ACCATGTC | 0.0641 ± 0.067 |
| AGGTGCAT | 0.0164 ± 0.091 |
| GGGTAATA | 0.117 ± 0.078 |
| GCCCCTAC | 0.00167 ± 0.035 |
| GTGTAAAA | 0.113 ± 0.016 |
| AAGTGCAT | 0.132 ± 0.029 |
| GAATATTA | 0.137 ± 0.083 |
| CAAGCATG | 0.134 ± 0.038 |

| Sequence | PBM 8-mer E-score |
| --- | --- |
| ATAATTAT | 0.276 ± 0.0028 |
| AGCAGTAA | -0.0641 ± 0.1 |
| CTAGTAAA | 0.0505 ± 0.014 |
| CTTACTAC | 0.197 ± 0.1 |
| ACTATGCG | 0.16 ± 0.042 |
| GGACTGTA | 0.00313 ± 0.055 |
| ACGTGTAG | 0.19 ± 0.087 |
| ATATATTC | 0.201 ± 0.041 |
| GCCCATTA | -0.0555 ± 0.034 |
| ACTGCAAA | 0.0247 ± 0.1 |
| TCCACGCA | 0.0588 ± 0.069 |
| GTGGTAAC | 0.102 ± 0.049 |
| GGAATATA | 0.0712 ± 0.077 |
| ACTATGGC | -0.0571 ± 0.07 |
| ACTATTAC | 0.0842 ± 0.022 |
| AAGCTGTA | 0.111 ± 0.038 |
| ATAATAGA | 0.0729 ± 0.052 |
| ATATTAAT | 0.238 ± 0.075 |
| CCTTAACC | -0.159 ± 0.009 |
| CATTATTC | 0.104 ± 0.032 |
| CATTTATA | 0.175 ± 0.032 |
| AGACGTGC | -0.0738 ± 0.042 |
| AGTTGCAG | 0.0866 ± 0.039 |
| CAAATGTA | 0.195 ± 0.11 |
| TGCGAACA | 0.109 ± 0.11 |

| Sequence | PBM 8-mer E-score |
| --- | --- |
| TAAGTGTA | 0.159 ± 0.064 |
| ATGCGATA | -0.0659 ± 0.018 |
| AGAATATG | 0.227 ± 0.029 |
| GGAACAAA | 0.171 ± 0.014 |
| CTCTGCTA | -0.193 ± 0.028 |
| ACGTGAGG | 0.111 ± 0.1 |
| CTACCAAC | 0.118 ± 0.079 |
| ATACCATG | 0.0838 ± 0.02 |
| TGAACAAA | 0.00782 ± 0.029 |
| ACATCCGC | -0.188 ± 0.099 |
| CTGCCTTC | -0.136 ± 0.047 |
| GCGCTACA | -0.0407 ± 0.037 |
| CTCCGAGC | -0.0246 ± 0.032 |
| ACGGGTAG | -0.226 ± 0.026 |
| CAAACGGC | -0.242 ± 0.0069 |
| ACATGTTC | 0.1643 ± 0.00078 |
| AACGTGTC | 0.145 ± 0.043 |
| ATAAACTG | 0.0137 ± 0.077 |
| GAACATAA | 0.123 ± 0.095 |
| GAACCGAA | 0.0388 ± 0.025 |
| ATCAAACA | 0.29 ± 0.056 |
| GAAACGGC | 0.0377 ± 0.059 |
| CTACGATA | 0.082 ± 0.02 |
| AAGAACTC | -0.0481 ± 0.11 |
| GCAATAAA | 0.0786 ± 0.0037 |

| Sequence | PBM 8-mer E-score |
| --- | --- |
| AACAAATT | 0.269 ± 0.049 |
| ACGTGATC | 0.286 ± 0.1 |
| AAATCGAG | 0.0488 ± 0.046 |
| AGACGGAT | 0.0634 ± 0.17 |
| GTTTTCGA | -0.0225 ± 0.1 |
| AGGACCGC | 0.0155 ± 0.085 |
| AGGTCTGA | -0.112 ± 0.11 |
| CCTGCTGC | -0.107 ± 0.061 |
| ATTATATC | 0.247 ± 0.031 |
| CCACGTTC | 0.114 ± 0.033 |
| ATCCTTTG | 0.0245 ± 0.09 |
| CGTCGGGC | -0.152 ± 0.008 |
| AGTTGGGG | 0.0207 ± 0.062 |
| CCCACGCG | 0.246 ± 0.025 |
| CTAACACA | 0.127 ± 0.02 |
| ATGATGTA | 0.171 ± 0.12 |
| GAGTCGTA | 0.0328 ± 0.034 |
| CGATATAC | 0.0102 ± 0.0034 |
| ACTATATA | 0.235 ± 0.028 |
| ATTAAGTA | 0.24 ± 0.02 |
| ATGTTACA | 0.239 ± 0.025 |
| GCACATGA | 0.256 ± 0.095 |
| CAACTGCC | 0.0721 ± 0.014 |
| AGCGGTGA | -0.233 ± 0.0025 |
| CACGTGGA | 0.459 ± 0.037 |

| Sequence | PBM 8-mer E-score |
| --- | --- |
| CGCGGGTA | -0.0475 ± 0.074 |
| CTAGCCAG | -0.0885 ± 0.015 |
| CGTGAAAA | 0.213 ± 0.11 |
| CATTCGGG | -0.0351 ± 0.075 |
| GATATAAA | 0.139 ± 0.03 |
| ATGCCCGG | -0.241 ± 0.076 |
| AGTAATAA | 0.271 ± 0.0094 |
| CCGTGTCG | -0.1658 ± 0.00081 |
| AGACCTGG | -0.177 ± 0.069 |
| AATTAAAC | 0.268 ± 0.072 |
| AATTTATA | 0.247 ± 0.059 |
| GAGGATAA | 0.0253 ± 0.093 |
| AAGTGATC | 0.074 ± 0.034 |
| ACGTTTGC | 0.0313 ± 0.0058 |
| CACATGTG | 0.418 ± 0.015 |
| GATGTGAC | -0.206 ± 0.059 |
| ACGTGCAT | 0.33 ± 0.053 |
| GGTAGAAA | 0.0368 ± 0.022 |
| CCAACCAG | -0.16 ± 0.022 |
| TATTTCAA | 0.257 ± 0.016 |
| ACGCACAA | 0.0465 ± 0.071 |
| ATACTGAA | 0.0687 ± 0.079 |
